Compound activity: PubChem, several laboratories
SKKanGAS inh – S. pyogenes SKKanGAS growth inhibitors in kanamycin, primary screen, streptokinase expression inhibitor project, SKKanGAS strain, BacTiter-Glo luminescence. 6 h. inhibition, % at 7.5 µM. actives 1.3% (n = 300,000). AID 1662, 2009;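 active means mean replicate score, as percent of positive control median, at least 50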;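 further: strain carries kanamycin resistance gene driven by streptokinase promoter and grows in 40 µg/ml kanamycin; loss of luminescence reflects streptokinase promoter inhibition or plain growth inhibition; 0% = median of DMSO wells and 100% = positive control at its reference dose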
Calb FLC – C. albicans growth inhibition with fluconazole, primary screen, CaCi-2 strain, Alamar Blue fluorescence. actives 0.57% (n = 300,000). AID 1979, 2009. C. albicans CaCi-2 (fluconazole-resistant clinical isolate) + fluconazole, 48 h. growth inhibition, % (no concentration beside the values);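 active means growth inhibition above about 58% in most replicates, limit read from the data, passing the limit was not always enough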;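 further: all wells also contain fluconazole at 8 µg/ml as a sub-toxic cotreatment; 0% = median of DMSO wells and 100% = median of geldanamycin control wells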
CR mimetic SO – reduction of superoxide in aged yeast, primary screen, HTS; superoxide response (% of plate mean), % at 10 µM; actives 0.18% (n = 330,000); AID 2690, 2010; S. cerevisiae aged cells, superoxide DHE fluorescence; active compounds read low;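 active means superoxide response under a set limit, about three screen SD below normal, cut at about 65% in these data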;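 further: yeast aged for seven days with compound at 30 °C before DHE staining; 100% = average MFI of all compound-treated wells on the plate with controls excluded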
Platelet DG rel – inhibitors of platelet dense granule secretion, primary screen, cell-based, MLPCN, human platelets; human platelet-rich plasma, SFLLRN dense granule ATP release, luminescence; inhibition, %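 (compounds screened at 7.5 µM in platelet-rich plasma)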; actives 0.22% (n = 300,000); AID 1663, 2009;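 active means mean replicate score, as percent of positive control, at or above 50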
PolyA inhibitor – polyadenylation inhibitors in yeast reporter cells, primary screen, luminescence, S. cerevisiae. S. cerevisiae SKY197-pL101 polyadenylation reporter, beta-gal luminescence; efflux-impaired pdr1/pdr3 knockout yeast; score 100 = 6 SD above DMSO. activity score, % at 12 µM. actives 0.02% (n = 300,000);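 active means lowest replicate activity score at least 50, where 100 means six control SD above control mean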;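 further: yeast exposed to compound for 9 h at 30 °C; higher score means more reporter readthrough which indicates perturbed polyadenylation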
Active calls of the source: *; / = not tested or not shown. Only some compounds are listed: those with a hit (about 2% of all), similar ones and a draw of the others.

SMILES	SKKanGAS inh	Calb FLC	CR mimetic SO	Platelet DG rel	PolyA inhibitor
COC(=O)C1(C(C[N+](=O)[O-])c2ccc(C)cc2)C(=O)NCC1c1ccco1 (stereo unspecified)	64*	0	107	-6	1
CCN(c1ccc(OC)cc1)S(=O)(=O)c1nnc(NC(=O)c2ccccc2Cl)s1	50*	9	89	0	0
COc1cccc(-n2c(SCc3cc(=O)oc4cc(O)c(O)cc34)nc3ccccc3c2=O)c1	35	106*	79	6	7
CCOc1ccc(S(=O)(=O)N(CC)CC(=O)NCc2cccnc2)cc1	8	0	112	-11	-2
c1ccc(-c2nnc(-c3ccccn3)nc2NC2CCCCC2)cc1	104*	16	90	-5	-45
COc1ccc(-n2cc(CNCCCn3ccnc3)c(-c3cccc(F)c3)n2)cc1	4	-24	97	2	12
COc1cc(NC(=O)c2c(F)cccc2F)c(Cl)cc1Cl	9	-17	91	1	-36
O=C(CNS(=O)(=O)c1ccc(Br)s1)NCC1COc2ccccc2O1 (stereo unspecified)	2	88*	114	-13	22
CC(c1ccccc1)N1CCn2c(nc3cc(NS(C)(=O)=O)ccc32)C1 (stereo unspecified)	-5	109*	101	-1	-5
COc1ccc(C(=O)Nc2nnc(-c3ccccc3)o2)cc1OC	50*	-7	93	-3	11
CCCCn1c(NC(=S)Nc2ccccc2)nc2ccccc21	9	31	101	-53	-13
Cc1nc(=O)c(-c2ccccc2)c(C)n1-c1cccc(/C=C/C(=O)O)c1	-1	-1	96	5	-9
O=c1nc(Nc2ccc(Br)cc2)sc2ccc([N+](=O)[O-])cc12	0	24	101	-8	-4
Cc1ccccc1OCCCc1c(C)n[nH]c1C	64*	-6	105	2	-6
Cc1ccc[n+](CC(=O)Nc2cc(C(F)(F)F)ccc2Cl)c1	-1	20	105	3	3
CCN(C(=O)COC(=O)CC1CCCCC1)c1c(N)n(Cc2ccccc2)c(=O)[nH]c1=O	/	/	86	/	/
OC(COc1cccc2ccccc12)CN1CCCC1 (stereo unspecified)	-4	27	104	8	-16
COC(=O)c1ccc(/C=C/c2ccc3cccc(OC(C)=O)c3n2)cc1	53*	24	90	14	-11
COc1ccc(S(=O)(=O)Cc2ccc(C(=O)NC3CCCCC3)o2)cc1	0	5	92	10	9
CC(=O)OCC1=C(C(=O)O)N2C(=O)C(NC(=O)Cn3nc(C(F)F)c(Cl)c3C)C2SC1 (stereo unspecified)	109*	-24	97	-3	0
Cc1noc(C)c1NC(=O)N(C)C[C@@H]1Oc2ccc(NC(=O)Cc3cn(C)c4ccccc34)cc2CC(=O)N([C@H](C)CO)C[C@@H]1C	/	/	95	/	/
CCOC(=O)COc1ccc(/C=C2/SC(=Nc3ccccc3)N(Cc3cccnc3)C2=O)cc1OC	28	6	98	16	-5
Cc1cc(C)c2c(n1)sc1c(=O)n(CC(=O)c3ccccc3)cnc12	93*	-8	104	4	-25
Cc1ccc(Sc2ncccc2C(=O)NCC(c2ccc(F)cc2)N2CCOCC2)cc1C (stereo unspecified)	2	-4	104	0	22
CC1CCCCN1S(=O)(=O)c1ccc(C(=O)Nc2nnc(-c3ccncc3)o2)cc1 (stereo unspecified)	27	21	86	9	-6
SMILES	SKKanGAS inh	Calb FLC	CR mimetic SO	Platelet DG rel	PolyA inhibitor
O=c1c2ccccc2nnn1CCO	-5	-6	98	-6	7
Cc1ccc(C(=O)N2CCN(S(=O)(=O)c3ccccc3[N+](=O)[O-])CC2)o1	-12	-11	113	-4	13
Oc1ccccc1-c1nc2c3ccccc3c3ccccc3c2[nH]1	86*	3	103	/	-14
C#CCN1C(=O)S/C(=C\c2ccc(-c3ccc(Cl)c(C(=O)O)c3)o2)C1=O	68*	4	99	8	-5
Cc1nnc(SCC2=C(C(=O)O)N3C(=O)C(NC(=O)Cn4nc(C(F)F)c(Cl)c4C)C3SC2)s1 (stereo unspecified)	96*	-10	92	-13	15
O=C1NC(=Nc2ccc(Cl)cc2)SC1Cc1cc(Cl)ccc1Cl (stereo unspecified)	82*	9	106	8	-15
Cc1cc(/C=C2\SC(=O)N(C)C2=O)c(C)n1-c1ccc(O)cc1	88*	13	104	0	0
